From PubChem BioAssay (NCI)
Compounds without any hit were thinned out: in the full panel of roughly 79,000, 15% have a hit. Active and inactive are the calls of the source. Rule as the data show it: active = growth inhibition above about 70%; inactive = the rest.

Legend:
[1] = NCI Yeast Anticancer Drug Screen. Data for the rad50 strain (AID 155);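 also: 0% = growth of vehicle-only cultures of the same strain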; conditions: S. cerevisiae rad50 strain growth inhibition, stronger effect = higher value
Method in brief: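 Relative growth inhibition (compound vs vehicle) was measured in yeast with a defined repair-gene alteration.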

[2] = NCI Yeast Anticancer Drug Screen. Data for the mec2-1 strain (AID 157); conditions: S. cerevisiae mec2-1 strain, stronger effect = higher value
Method in brief: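 Strain: mec2-1 (DNA repair/cell cycle alteration). Compound exposure, then growth measured; inhibition expressed relative to vehicle.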

[3] = NCI Yeast Anticancer Drug Screen. Data for the sgs1 mgt1 strain (AID 161);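 also: 0% = growth of cultures given vehicle only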; conditions: S. cerevisiae sgs1 mgt1 strain, stronger effect = higher value
Method in brief: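 Read-out: growth inhibition vs vehicle controls. Cells: mutant yeast strain deficient in DNA damage repair.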

[4] = NCI Yeast Anticancer Drug Screen. Data for the cln2 rad14 strain (AID 165);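 also: 0% = growth equal to vehicle treated cultures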; conditions: S. cerevisiae cln2 rad14 strain, stronger effect = higher value
Method in brief: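 Compounds are applied to the cln2 rad14 yeast strain, and growth is then compared with that of vehicle-treated cultures to give inhibition.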

[5] = NCI Yeast Anticancer Drug Screen. Data for the bub3 strain (AID 167); conditions: S. cerevisiae bub3 mutant strain, stronger effect = higher value
Method in brief: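 Screening used yeast with an engineered genetic alteration affecting cell cycle control. Compound-exposed cultures were compared with vehicle cultures, and reduced growth was taken as inhibition.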

[6] = NCI Yeast Anticancer Drug Screen. Data for the mlh1 rad18 strain (AID 175); conditions: S. cerevisiae mlh1 rad18 strain growth inhibition, stronger effect = higher value
Method in brief: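 Read-out is yeast growth inhibition, calculated against vehicle-only controls. The compound was applied to a strain engineered with DNA damage repair alterations.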

[7] = at 5.0 µM (retest, dose inferred, filed as 0.5)
[8] = at 50.0 µM (retest, dose inferred, filed as 5.0)

Measured: growth inhibition

N#Cc1c(-c2ccc(Cl)cc2)c(-c2ccc(Cl)cc2)nn(CCOC(=O)CCC(=O)O)c1=O
inactive: [1]; [7] 8% | [2]; [7] -3% | [3]; [7] 22% | [3]; [8] 66% | [4]; [7] -3% | [5]; [7] 16% | [6]; [7] 8%
active: [1]; [8] 76% | [1]; at 50.0 µM 89% | [2]; [8] 76% | [2]; at 50.0 µM 88.8% | [3]; at 50.0 µM 78.1% | [4]; [8] 86% | [4]; at 50.0 µM 85.2% | [5]; [8] 83% | [5]; at 50.0 µM 84% | [6]; [8] 81% | [6]; at 50.0 µM 87%

COC1C=COC2(C)Oc3c(C)c(O)c4c(O)c(c(C5SCCS5)c(O)c4c3C2=O)NC(=O)C(C)=C/C=C\C(C)C2OC(C)(C)OC(C2C)C(C)C(OC(C)=O)C1C (centres undefined)
inactive: [1]; [7] 5% | [2]; [7] 8% | [3]; [7] -2% | [3]; [8] 36% | [4]; [7] 20% | [5]; [7] 5% | [6]; [7] 9%
active: [1]; [8] 83% | [1]; at 50.0 µM 86.7% | [2]; [8] 93% | [2]; at 50.0 µM 93.6% | [3]; at 50.0 µM 90.8% | [4]; [8] 93% | [4]; at 50.0 µM 90.3% | [5]; [8] 95% | [5]; at 50.0 µM 83.8% | [6]; [8] 92% | [6]; at 50.0 µM 87.8%

CCOc1ncc(Cl)c(OCC)n1
inactive: [1]; [7] 3% | [1]; [8] -5% | [1]; at 50.0 µM -25.4% | [2]; [7] -4% | [2]; [8] -2% | [2]; at 50.0 µM 35.9% | [3]; [7] -1% | [3]; [8] -6% | [3]; at 50.0 µM -28.2% | [4]; [7] -7% | [4]; [8] 2% | [4]; at 50.0 µM -21.3% | [5]; [7] 1% | [5]; [8] -3% | [5]; at 50.0 µM -12.7% | [6]; [7] 2% | [6]; [8] -5% | [6]; at 50.0 µM -18.1%

c1ccc2c(c1)Nc1ccccc1[P+]21c2ccccc2Nc2ccccc21
active: [1]; [7] 98% | [1]; [8] 99% | [1]; at 50.0 µM 82.8% | [2]; [7] 99% | [2]; [8] 99% | [2]; at 50.0 µM 98.8% | [4]; [7] 99% | [4]; [8] 99% | [4]; at 50.0 µM 84.3% | [5]; [7] 99% | [5]; [8] 99% | [5]; at 50.0 µM 98.7% | [6]; [7] 99% | [6]; [8] 99% | [6]; at 50.0 µM 98.6%

O=C1c2ccccc2C(c2ccccc2)(c2ccccc2)N1c1ccccc1
inactive: [1]; [7] 3% | [2]; [7] -1% | [3]; [7] 28% | [4]; [7] 18% | [4]; [8] 69% | [6]; [7] 57%
active: [1]; [8] 79% | [1]; at 50.0 µM 97% | [2]; [8] 80% | [2]; at 50.0 µM 96.5% | [3]; [8] 90% | [3]; at 50.0 µM 95.6% | [4]; at 50.0 µM 91.3% | [6]; [8] 89% | [6]; at 50.0 µM 95.6%

C[N+](C)(C)c1nc(N)nc2c1ncn2C1OC(CO)C(O)C1O (centres undefined)
inactive: [1]; [7] 9% | [1]; [8] 15% | [1]; at 50.0 µM 29.5% | [2]; [7] 12% | [2]; [8] -11% | [2]; at 50.0 µM 6.5% | [3]; [7] 9% | [3]; [8] 3% | [3]; at 50.0 µM -40.6% | [4]; [7] -20% | [4]; [8] -2% | [6]; [7] 5% | [6]; [8] 16% | [6]; at 50.0 µM 11%
active: [4]; at 50.0 µM 70.3%

O=c1[nH]c(=S)[nH]c(-c2ccccc2)c1Cc1c(O)ccc2ccccc12
inactive: [1]; [7] -15% | [2]; [7] 32% | [2]; [8] 40% | [3]; [7] -10% | [3]; [8] 65% | [4]; [7] -17% | [4]; [8] 41% | [6]; [7] -4% | [6]; [8] 60%
active: [1]; [8] 74% | [1]; at 50.0 µM 88.7% | [2]; at 50.0 µM 89.6% | [3]; at 50.0 µM 84.3% | [4]; at 50.0 µM 75.2% | [6]; at 50.0 µM 79.7%

CSc1ncccc1C(=O)[O][Sn]([c]1ccccc1)([c]1ccccc1)[c]1ccccc1
active: [1]; [7] 100% | [1]; [8] 99% | [1]; at 50.0 µM 97.3% | [2]; [7] 100% | [2]; [8] 99% | [2]; at 50.0 µM 97.9% | [3]; [7] 100% | [3]; [8] 99% | [3]; at 50.0 µM 97.7% | [5]; [7] 99% | [5]; [8] 99% | [5]; at 50.0 µM 97.5% | [6]; [7] 99% | [6]; [8] 99% | [6]; at 50.0 µM 96.8%

CSC(=S)NN=C1CCCCC1
active: [1]; [8] 97% | [1]; at 50.0 µM 90.9% | [2]; [8] 98% | [2]; at 50.0 µM 88.5% | [3]; [8] 97% | [3]; at 50.0 µM 93.8% | [4]; [8] 78% | [6]; [8] 96% | [6]; at 50.0 µM 90.8%
inactive: [1]; [7] 59% | [2]; [7] 47% | [3]; [7] 49% | [4]; [7] 9% | [4]; at 50.0 µM 58.6% | [6]; [7] 55%

C/C(=N\NC(=S)N1CCN(c2ccccn2)CC1)c1ncccn1
active: [5]; at 50.0 µM 93.6% | [6]; at 50.0 µM 86%
inactive: [1]; [7] 2% | [1]; [8] -6% | [1]; at 50.0 µM 32.5% | [2]; [7] -20% | [2]; [8] -10% | [2]; at 50.0 µM 49.9% | [3]; [7] -7% | [3]; [8] -13% | [3]; at 50.0 µM 45.9% | [5]; [7] -10% | [5]; [8] -9% | [6]; [7] -3% | [6]; [8] 10%
